Consider eleven compounds from PubChem BioAssay (EPA / NIEHS).

Assay [1] can be described thus: CCTE_Harrill_HTTr_Viability_DMEM_6hr: (Pilot) CCTE's 6-hour Cell Viability Assessment for the High-Throughput Transcriptomics (HTTr) Platform, in MCF-7 cells cultured in DMEM + 10% fetal bovine serum, Harrill Lab (AID 2283973). The gist of the method: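 MCF-7 cells in DMEM + 10% FBS, eight-point dilution series, 6 h exposure. Membrane integrity by propidium iodide exclusion with high-content imaging; bidirectional fit versus DMSO.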

A short description of assay [2]: CCTE_Harrill_HTTr_Viability_DMEM_12hr: (Pilot) CCTE's 12-hour Cell Viability Assessment for the High-Throughput Transcriptomics (HTTr) Platform, in MCF-7 cells cultured in DMEM + 10% fetal bovine serum, Harrill Lab (AID 2283974). Put shortly:
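MCF-7 cells in DMEM + 10% FBS exposed 12 h to an eight-point dilution series; membrane integrity scored by propidium iodide exclusion with high-content imaging, bidirectional fitting versus DMSO.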

Assay [3] can be described thus: CCTE_Harrill_HTTr_Viability_DMEM_24hr: (Pilot) CCTE's 24-hour Cell Viability Assessment for the High-Throughput Transcriptomics (HTTr) Platform, in MCF-7 cells cultured in DMEM + 10% fetal bovine serum, Harrill Lab (AID 2283975). Put shortly:
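MCF-7 cells in DMEM with 10% FBS exposed for 24 hours to an eight-point dilution series. Membrane integrity by propidium iodide exclusion with high content imaging; bidirectional fit against DMSO.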

A short description of assay [4]: CCTE_Harrill_HTTr_Viability_PRF_DMEM_6hr: (Pilot) CCTE's 6-hour Cell Viability Assessment for the High-Throughput Transcriptomics (HTTr) Platform, in MCF-7 cells cultured phenol red-free DMEM + 10% charcoal-stripped fetal bovine serum, Harrill Lab (AID 2283976). The gist of the method: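 MCF-7 cells in phenol red-free DMEM with 10% charcoal-stripped FBS exposed 6 hours to an eight-point dilution series. Propidium iodide exclusion imaged; curves fitted bidirectionally against DMSO.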

Assay [5] in a line: CCTE_Harrill_HTTr_Viability_PRF_DMEM_12hr: (Pilot) CCTE's 12-hour Cell Viability Assessment for the High-Throughput Transcriptomics (HTTr) Platform, in MCF-7 cells cultured in phenol red-free DMEM + 10% charcoal-stripped fetal bovine serum, Harrill Lab (AID 2283977). Put shortly: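 MCF-7 cells in phenol red-free DMEM with 10% charcoal-stripped FBS exposed 12 hours to an eight-point dilution series. Viability assessed by high-content imaging of propidium iodide exclusion; bidirectional fit versus DMSO.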

Assay [6] in a line: CCTE_Harrill_HTTr_Viability_PRF_DMEM_24hr: (Pilot) CCTE's 24-hour Cell Viability Assessment for the High-Throughput Transcriptomics (HTTr) Platform, in MCF-7 cells cultured in phenol red-free DMEM + 10% charcoal-stripped fetal bovine serum, Harrill Lab (AID 2283980). Put shortly: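 MCF-7 cells in phenol red-free DMEM with 10% charcoal-stripped FBS, eight-point dilution series, 24 h exposure. Membrane integrity by propidium iodide exclusion with high content imaging; bidirectional fit vs DMSO.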

Assay [7] in a line: CCTE_Harrill_HTTr_Apoptosis_DMEM_6hr: (Pilot) CCTE's 6-hour Apoptosis Assessment for the High-Throughput Transcriptomics (HTTr) Platform, in MCF-7 cells cultured in DMEM + 10% fetal bovine serum, Harrill Lab (AID 2283981). Put shortly: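 Caspase-3/7 activation read by high content imaging with CellEvent Caspase 3/7 Green in MCF-7 cells (DMEM + 10% FBS), 6 h after dosing; eight-point dilution series. Bidirectional fitting relative to DMSO baseline.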

Assay [8] can be described thus: CCTE_Harrill_HTTr_Apoptosis_DMEM_12hr: (Pilot) CCTE's 12-hour Apoptosis Assessment for the High-Throughput Transcriptomics (HTTr) Platform, in MCF-7 cells cultured in DMEM + 10% fetal bovine serum, Harrill Lab (AID 2283982). The gist of the method:
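MCF-7 cells in DMEM + 10% FBS, exposed 12 h to an eight-point dilution series; caspase-3/7 activation imaged with CellEvent Green. Bidirectional fit versus DMSO.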

Assay [9] can be described thus: CCTE_Harrill_HTTr_Apoptosis_DMEM_24hr: (Pilot) CCTE's 24-hour Apoptosis Assessment for the High-Throughput Transcriptomics (HTTr) Platform, in MCF-7 cells cultured in DMEM + 10% fetal bovine serum, Harrill Lab (AID 2283983). The gist of the method: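 MCF-7 cells in DMEM + 10% FBS, eight-point dilution series, 24 h exposure. Caspase-3/7 activation imaged by high-content imaging with CellEvent Caspase 3/7 Green. Bidirectional curve fitting against DMSO baseline.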

A short description of assay [10]: CCTE_Harrill_HTTr_Apoptosis_PRF_DMEM_6hr: (Pilot) CCTE's 6-hour Apoptosis Assessment for the High-Throughput Transcriptomics (HTTr) Platform, in MCF-7 cells cultured phenol red-free DMEM + 10% charcoal-stripped fetal bovine serum, Harrill Lab (AID 2283984). Put shortly: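 MCF-7 cells in phenol red-free DMEM + 10% charcoal-stripped FBS, eight-point dilution series, 6 h exposure. Caspase-3/7 activation imaged by high-content imaging with CellEvent Caspase 3/7 Green; bidirectional fit versus DMSO baseline.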

Assay [11] in a line: CCTE_Harrill_HTTr_Apoptosis_PRF_DMEM_24hr: (Pilot) CCTE's 24-hour Apoptosis Assessment for the High-Throughput Transcriptomics (HTTr) Platform, in MCF-7 cells cultured in phenol red-free DMEM + 10% charcoal-stripped fetal bovine serum, Harrill Lab (AID 2283986). Put shortly:
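MCF-7 cells in phenol red-free DMEM with 10% charcoal-stripped FBS, exposed 24 h across an eight-point dilution series. Caspase-3/7 activation imaged with CellEvent Green by high content imaging; bidirectional fitting against DMSO.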

In assay [12] the target is Nucleoli Translocation, AR (gene 367) (UniProt P10275). The experiment in a line: UPITT_HCI_U2OS_AR_TIF2_Nucleoli_Antagonist: University of Pittsburgh U2OS Androgen Receptor-Transcriptional Intermediary Factor 2 (AR-TIF2) Antagonism High Content Imaging Assay for Nucleoli Translocation (AID 2283997; active = hit-call score of the fitted dose curve at least 0.9, where 1 is the maximum). The gist of the method:
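U2OS cells expressing RFP-tagged human AR and GFP-tagged TIF2 were imaged by high-content fluorescence microscopy for red AR signal in the nucleolar region. Compounds were screened at 20 uM final (0.2% DMSO), with activity fitted relative to DHT as baseline.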

For assay [13] the target is unchanged. In words: UPITT_HCI_U2OS_AR_TIF2_Nucleoli_Agonist: University of Pittsburgh U2OS Androgen Receptor-Transcriptional Intermediary Factor 2 (AR-TIF2) Agonism High Content Imaging Assay for Nucleoli Translocation (AID 2283998; active = hit-call score of the fitted dose curve at least 0.9, where 1 is the maximum). The gist of the method:
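RFP-AR / GFP-TIF2 cells; cpds diluted in serum-free medium; single-point screen 20 uM final (0.2% DMSO), actives confirmed in triplicate; conc-response 0.195–50 uM final (0.5% DMSO). Readout: nucleolar red fluorescence, positive direction vs DMSO.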

Assay [14] addresses Ratio of Nucleoli Translocation and Cytoplasm, AR (gene 367) (UniProt P10275). The experiment in a line: UPITT_HCI_U2OS_AR_TIF2_Nucleoli_Cytoplasm_Ratio_Antagonist: University of Pittsburgh U2OS Androgen Receptor-Transcriptional Intermediary Factor 2 (AR-TIF2) Antagonism High Content Imaging Assay for Ratio of Nucleoli Translocation and Cytoplasm (AID 2283999; active = hit-call score of the fitted dose curve at least 0.9, where 1 is the maximum;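 note: antagonists lower the DHT-driven ratio of nucleolar to cytoplasmic red signal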). The gist of the method:
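U2OS cells co-expressing RFP-tagged human AR and GFP-tagged TIF2, antagonist mode with DHT as baseline. Nucleolar-to-cytoplasmic red fluorescence ratio imaged by high-content microscopy; final compound 20 uM (0.2% DMSO) primary, 0.195–50 uM (0.5% DMSO) concentration-response.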

Assay [15] in a line: CCTE_Simmons_MITO_basal_resp_rate: CCTE's HepG2 Seahorse XF Respirometric Screening Assay at Basal Respiratory State, Simmons Lab (AID 2284001). As to conditions: actives raise or lower the signal. Put shortly:
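HepG2 cells were given test chemicals at 7 concentrations, 125 nM to 100 uM final, and oxygen consumption rate was read every 6 min (3 min mix, 3 min measure) over 72 min. Basal-phase OCR was fitted bidirectionally against DMSO.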

A short description of assay [16]: CCTE_Simmons_MITO_max_resp_rate: CCTE's HepG2 Seahorse XF Respirometric Screening Assay at Maximal Respiratory State [uncoupled], Simmons Lab (AID 2284002). To be noted: actives raise or lower the signal. Put shortly: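 HepG2, Seahorse XF96, maximal OCR post-FCCP. Cpd 125 nM–100 uM final (7 conc), n=3 biological. Kinetic reads every 6 min (3 min mix/3 min measure) over 72 min; fit bidirectional vs DMSO.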

Assay [17] in a line: CCTE_Simmons_MITO_inhib_resp_rate: CCTE's HepG2 Seahorse XF Respirometric Screening Assay at Inhibited Respiratory State [full ETC block], Simmons Lab (AID 2284006). As to conditions: actives raise or lower the signal. Put shortly:
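HepG2 oxygen consumption was measured by Seahorse XF after compound, FCCP, then rotenone/antimycin A injections. Seven concentrations from 125 nM to 100 uM (final) were tested, with 6-min kinetic reads over 72 minutes. Inhibited-state OCR was fitted bidirectionally against DMSO.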

Another assay has as its system DIO1 (gene 1733). In words: CCTE_GLTED_hDIO1: CCTE's human Deiodinase 1 (DIO1) Inhibition Assay, Great Lakes Toxicology and Ecology Division (GLTED) Lab (AID 2283987; active = hit-call score of the fitted dose curve at least 0.9, where 1 is the maximum;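 note: isolated human DIO1 enzyme in a cell-free setup rather than cells; enzyme activity read as free iodide liberated from substrate via Sandell-Kolthoff colorimetry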). Put shortly:
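Steps: human DIO1 enzyme plus test chemical, 3 h incubation; free iodide then quantified in a second Sandell-Kolthoff step by absorbance. DMSO served as negative control and baseline.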

Inconclusive results are not listed. The source made the active and inactive calls. Rule for the calls, unless noted: active = hit-call score of the fitted dose curve at least 0.9, where 1 is the maximum; inactive = score below 0.9.

Sequence of Ratio of Nucleoli Translocation and Cytoplasm, AR (gene 367) (P10275 whole entry, looked up): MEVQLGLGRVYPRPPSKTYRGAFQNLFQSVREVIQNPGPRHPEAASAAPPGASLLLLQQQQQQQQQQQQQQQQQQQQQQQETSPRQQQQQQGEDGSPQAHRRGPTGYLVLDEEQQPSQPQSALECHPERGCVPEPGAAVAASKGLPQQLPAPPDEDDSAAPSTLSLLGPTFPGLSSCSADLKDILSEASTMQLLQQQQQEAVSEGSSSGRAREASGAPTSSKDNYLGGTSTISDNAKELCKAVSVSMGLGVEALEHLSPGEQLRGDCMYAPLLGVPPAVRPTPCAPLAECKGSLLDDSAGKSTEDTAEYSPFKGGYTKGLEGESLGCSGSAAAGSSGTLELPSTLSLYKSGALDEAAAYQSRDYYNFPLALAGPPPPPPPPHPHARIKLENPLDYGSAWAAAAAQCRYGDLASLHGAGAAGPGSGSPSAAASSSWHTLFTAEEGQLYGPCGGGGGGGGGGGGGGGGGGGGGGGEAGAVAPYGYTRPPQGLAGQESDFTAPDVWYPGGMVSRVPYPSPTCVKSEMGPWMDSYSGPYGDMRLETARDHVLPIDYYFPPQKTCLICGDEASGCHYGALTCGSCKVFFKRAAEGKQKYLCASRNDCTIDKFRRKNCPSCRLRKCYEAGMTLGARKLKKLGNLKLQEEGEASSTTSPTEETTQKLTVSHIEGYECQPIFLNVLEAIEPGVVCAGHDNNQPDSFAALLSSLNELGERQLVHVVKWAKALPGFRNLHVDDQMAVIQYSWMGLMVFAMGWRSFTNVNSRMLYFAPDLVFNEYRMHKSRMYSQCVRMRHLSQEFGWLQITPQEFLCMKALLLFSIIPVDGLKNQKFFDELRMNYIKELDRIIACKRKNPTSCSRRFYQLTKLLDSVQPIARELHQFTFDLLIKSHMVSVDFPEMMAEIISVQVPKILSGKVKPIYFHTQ
Sequence of Nucleoli Translocation, AR (gene 367) (P10275 whole entry, looked up): as above

As for `CC(C)OC(=O)C(C)(C)Oc1ccc(C(=O)c2ccc(Cl)cc2)cc1`, the result in assay [1], in [2], in assay [3], in assay [4], in assay [5] and in assay [6] was inactive. The result in assay [7], in assay [8], in assay [9], in assay [10], in [11] and in assay [12] was inactive. Besides, the compound was called inactive in [13] and in assay [14]. The half-maximal activity concentration (AC50) in assay [15] is 30.5 µM (active); in assay [16] it was 37.2 µM (active).
With `CCCCCCCCCC[N+](C)(C)[O-]`, the outcome in assay [12], in assay [13] and in assay [14] was inactive.
As to `O=C1OC(c2ccc(O)cc2)(c2ccc(O)cc2)c2ccccc21`, the half-maximal activity concentration (AC50) was 86.2 µM (active) in assay [12], 78.7 µM (active) in assay [13] and 32.6 µM (active) in assay [15]. The outcome in [14], in [16] and in assay [17] was inactive.
Regarding `O=C1CCCCC1`, the result in assay [12] and in assay [13] was inactive.
With `COC(=O)[C@H]1[C@H]2C[C@@H]3c4[nH]c5cc(OC)ccc5c4CCN3C[C@H]2C[C@@H](OC(=O)c2cc(OC)c(OC)c(OC)c2)[C@@H]1OC`, the result in assay [1], in assay [2], in assay [3], in assay [4], in assay [5] and in assay [7] was inactive. In addition, the result in assay [8] and in assay [10] was inactive. The figures for the AC50 in assay [9] and in assay [11] were 46.2 µM (active) and 58.3 µM (active), respectively.
As to `CCC(C)N(C)C(=O)c1cc2ccccc2c(-c2ccccc2Cl)n1` (stereo not given), the compound was classed as inactive in assay [12], in assay [13] and in assay [14].
`CSc1ccc(Oc2ccc(S(N)(=O)=O)cc2CN(C)C)cc1C`: the call in assay [12] and in assay [14] was inactive. Besides, in assay [13], the AC50 is 50 µM (active).
Turning to `CC(=O)O[C@]1(C(C)=O)CC[C@H]2[C@@H]3C=C(Cl)C4=CC(=O)[C@@H]5C[C@@H]5[C@]4(C)[C@H]3CC[C@@]21C`, the outcome in [1], in assay [2], in [3], in assay [4], in assay [5] and in assay [6] was inactive. The outcome in assay [7], in assay [8], in assay [9], in assay [10], in assay [11] and in assay [17] was inactive. The half-maximal activity concentration (AC50) in [15] was 29 µM (active); in [16] it was 28.1 µM (active).
Turning to `CCN(CC)CCOc1ccc(C(=C(Cl)c2ccccc2)c2ccccc2)cc1`, the AC50 in assay [1] was 82.4 µM (active); in assay [2], 65.3 µM (active); in [3] it was 54.8 µM (active); in assay [4], 70 µM (active); in assay [5], 65.8 µM (active); in assay [6], 50.3 µM (active). The AC50 in [7] is 81.1 µM (active); in [8], 83.4 µM (active); in assay [9] it was 66.2 µM (active); in [10] it was 79.6 µM (active); in assay [11], 68.3 µM (active); with DIO1 (gene 1733), 70.7 µM (active). For the same compound, in assay [16], the AC50 was 91 µM (active). Further, the compound was classed as inactive in assay [12], in assay [13], in assay [14], in assay [15] and in [17].
In the case of `C#CC(O)C(CC)CCCC` (stereo not given), the values for the half-maximal activity concentration (AC50) in assay [12] and in assay [14] were 22.5 µM (active) and 14.8 µM (active), respectively. The compound was called inactive in [13].
Regarding `Cc1cc(SC2=C(O)C[C@@](CCc3ccc(N)cc3)(C(C)C)OC2=O)c(C(C)(C)C)cc1CO`, in the assay with DIO1 (gene 1733), the concentration at half-maximal activity (AC50) is 66.3 µM (active). In addition, the compound was called inactive in [12], in [13], in assay [14], in assay [15], in [16] and in assay [17].

Usually AC50 stands for the concentration at which the activity in the assay is half-maximal.
